Data from PubChem BioAssay AID1159580 (chemical genetic matrix, 2015).
In all, about 5,500 compounds went through this assay and about 2,000 (36%) were called active. Another 18% or so got no clear call; they are omitted. Cut-off read from the data, not from the text of the source: active = normalized growth mostly below about 0.91 (no sharp cut-off); inconclusive = no clear call, values can overlap the other calls; inactive = mostly above about 0.92. Some of the results follow.

Assay: chemical genetic growth profiling, strain panel (AID 1159580);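 note: tested at 20 µM; growth read once vehicle control cultures reached saturation at 30 °C; 1 = growth at the plate median or of vehicle wells; lower values mean less growth of the strain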
Settings: growth OD

Measured: normalized growth

CCCCCCCCCCC[C@@H](C[C@H]1OC(=O)[C@H]1CCCCCC)OC(=O)[C@@H](CC(C)C)NC=O
inactive: S. cerevisiae deletion strains, locus YJR043C, strain POL32, active compounds read low 1.03 | S. cerevisiae deletion strains, locus YJR075W, strain HOC1, active compounds read low 1.06 | S. cerevisiae deletion strains, locus YKL009W, strain mrt4, active compounds read low 0.996 | S. cerevisiae deletion strains, locus YKL068W, active compounds read low 1 | S. cerevisiae deletion strains, locus YKL085W, strain MDH1 (second series), active compounds read low 1.02 | S. cerevisiae deletion strains, locus YKL085W, strain MDH1, active compounds read low 1.02 | S. cerevisiae deletion strains, locus YKL160W, strain elf1, active compounds read low 0.988 | S. cerevisiae deletion strains, locus YKL190W, strain CNB1, active compounds read low 1.03 | S. cerevisiae deletion strains, locus YKR001C, strain vps1, active compounds read low 1.03 | S. cerevisiae deletion strains, locus YKR026C, strain gcn3, active compounds read low 1.03 | S. cerevisiae deletion strains, locus YKR091W, strain srl3, active compounds read low 1.05 | S. cerevisiae deletion strains, locus YLL001W, strain dnm1, active compounds read low 1.04 | S. cerevisiae deletion strains, locus YLL026W, active compounds read low 0.997 | S. cerevisiae deletion strains, locus YLL041C, strain sdh2, active compounds read low 1.03 | S. cerevisiae deletion strains, locus YLR027C, strain aat2, active compounds read low 1.03 | S. cerevisiae deletion strains, locus YLR039C, strain RIC1, active compounds read low 1.03 | S. cerevisiae deletion strains, locus YLR058C, strain SHM2, active compounds read low 1.04 | S. cerevisiae deletion strains, locus YLR102C, strain apc9, active compounds read low 1.01 | S. cerevisiae deletion strains, locus YLR221C, strain rsa3, active compounds read low 1.03 | S. cerevisiae deletion strains, locus YLR258W, strain gsy2, active compounds read low 1.03 | S. cerevisiae deletion strains, locus YLR262C, strain YPT6 (second series), active compounds read low 1.1 | S. cerevisiae deletion strains, locus YLR262C, strain YPT6, active compounds read low 1.07 | S. cerevisiae deletion strains, locus YLR268W, strain sec22, active compounds read low 1.02 | S. cerevisiae deletion strains, locus YLR320W, strain mms22, active compounds read low 1.05 | S. cerevisiae deletion strains, locus YLR330W, strain CHS5, active compounds read low 1.03 | S. cerevisiae deletion strains, locus YLR342W, strain FKS1 (second series), active compounds read low 1.02 | S. cerevisiae deletion strains, locus YLR342W, strain FKS1, active compounds read low 1.01 | S. cerevisiae deletion strains, locus YLR357W, strain rsc2, active compounds read low 1.09 | S. cerevisiae deletion strains, locus YLR370C, strain arc18, active compounds read low 1.03 | S. cerevisiae deletion strains, locus YLR371W, strain rom2, active compounds read low 1.01 | S. cerevisiae deletion strains, locus YLR384C, strain iki3, active compounds read low 1.03 | S. cerevisiae deletion strains, locus YLR418C, strain cdc73, active compounds read low 1.03 | S. cerevisiae deletion strains, locus YML016C, strain PPZ1, active compounds read low 1.04 | S. cerevisiae deletion strains, locus YML032C, strain rad52, active compounds read low 1.04 | S. cerevisiae deletion strains, locus YML120C, strain ndi1, active compounds read low 1.02 | S. cerevisiae deletion strains, locus YML124C, strain tub3, active compounds read low 1.01 | S. cerevisiae deletion strains, locus YMR058W, strain fet3, active compounds read low 1.06 | S. cerevisiae deletion strains, locus YMR078C, strain ctf18, active compounds read low 1.03 | S. cerevisiae deletion strains, locus YMR125W, strain sto1, active compounds read low 1.05 | S. cerevisiae deletion strains, locus YMR129W, active compounds read low 1.02 | S. cerevisiae deletion strains, locus YMR205C, strain PFK2, active compounds read low 1.02 | S. cerevisiae deletion strains, locus YMR223W, strain ubp8, active compounds read low 1.03 | S. cerevisiae deletion strains, locus YMR231W, strain pep5, active compounds read low 1.05 | S. cerevisiae deletion strains, locus YMR263W, strain SAP30, active compounds read low 1.04 | S. cerevisiae deletion strains, locus YMR307W, strain GAS1, active compounds read low 1.05 | S. cerevisiae deletion strains, locus YNL067W, strain RPL9B, active compounds read low 1.04 | S. cerevisiae deletion strains, locus YNL071W, strain lat1, active compounds read low 1.02 | S. cerevisiae deletion strains, locus YNL128W, strain TEP1, active compounds read low 1.02 | S. cerevisiae deletion strains, locus YNL153C, strain GIM3, active compounds read low 1.04 | S. cerevisiae deletion strains, locus YNL209W, strain ssb2, active compounds read low 1.06 | S. cerevisiae deletion strains, locus YNL233W, strain BNI4, active compounds read low 1.03 | S. cerevisiae deletion strains, locus YNL248C, strain rpa49, active compounds read low 1.06 | S. cerevisiae deletion strains, locus YNL250W, strain rad50, active compounds read low 1.03 | S. cerevisiae deletion strains, locus YNL271C, strain bni1, active compounds read low 1.02 | S. cerevisiae deletion strains, locus YNL298W, strain CLA4, active compounds read low 1.03 | S. cerevisiae deletion strains, locus YNL307C, strain MCK1, active compounds read low 1.03 | S. cerevisiae deletion strains, locus YNL322C, strain KRE1 (second series), active compounds read low 1.03 | S. cerevisiae deletion strains, locus YNL322C, strain KRE1, active compounds read low 1.04 | S. cerevisiae deletion strains, locus YNR049C, strain mso1, active compounds read low 1.04 | S. cerevisiae deletion strains, locus YNR052C, strain pop2, active compounds read low 1.03 | S. cerevisiae deletion strains, locus YOL006C, strain TOP1, active compounds read low 1.08 | S. cerevisiae deletion strains, locus YOL012C, strain htz1 1.37 | S. cerevisiae deletion strains, locus YOL147C, strain pex11, active compounds read low 1.02 | S. cerevisiae deletion strains, locus YOR001W, strain rrp6, active compounds read low 1.03 | S. cerevisiae deletion strains, locus YOR061W, strain CKA2, active compounds read low 1.03 | S. cerevisiae deletion strains, locus YOR069W, strain VPS5, active compounds read low 1.02 | S. cerevisiae deletion strains, locus YOR070C, strain gyp1, active compounds read low 1.04 | S. cerevisiae deletion strains, locus YOR080W, strain dia2, active compounds read low 0.999 | S. cerevisiae deletion strains, locus YOR083W, strain WHI5, active compounds read low 1.04 | S. cerevisiae deletion strains, locus YOR106W, strain vam3, active compounds read low 1.03 | S. cerevisiae deletion strains, locus YOR136W, strain idh2, active compounds read low 1.03 | S. cerevisiae deletion strains, locus YOR144C, strain elg1, active compounds read low 1.02 | S. cerevisiae deletion strains, locus YOR184W, strain ser1, active compounds read low 1 | S. cerevisiae deletion strains, locus YOR265W, strain rbl2, active compounds read low 1.05 | S. cerevisiae deletion strains, locus YOR270C, strain vph1, active compounds read low 1.11 | S. cerevisiae deletion strains, locus YOR290C, strain snf2, active compounds read low 1.05 | S. cerevisiae deletion strains, locus YOR316C, strain cot1, active compounds read low 1.01 | S. cerevisiae deletion strains, locus YPL051W, strain arl3, active compounds read low 1.06 | S. cerevisiae deletion strains, locus YPL055C, strain LGE1, active compounds read low 1.04 | S. cerevisiae deletion strains, locus YPL078C, strain atp4, active compounds read low 1.08 | S. cerevisiae deletion strains, locus YPL106C, strain sse1, active compounds read low 1.05 | S. cerevisiae deletion strains, locus YPL240C, strain hsp82, active compounds read low 1.02 | S. cerevisiae deletion strains, locus YPL241C, strain CIN2, active compounds read low 1.03 | S. cerevisiae deletion strains, locus YPR119W, strain clb2, active compounds read low 0.996 | S. cerevisiae deletion strains, locus YPR141C, strain kar3, active compounds read low 1.02 | S. cerevisiae deletion strains, locus YPR163C, strain tif3, active compounds read low 1.03 | S. cerevisiae deletion strains, locus YPR167C, strain met16, active compounds read low 1.01 | S. cerevisiae deletion strains, strain wtn01, active compounds read low 1.01 | S. cerevisiae strains, strain wild type, active compounds read low 1.04
